From PubChem BioAssay AID1006 (Sanford-Burnham Center for Chemical Genomics, 2008)
Out of some 200,000 compounds screened, about 3,000 (1.5%) were called active. What follows is part of a selection rich in actives, with near analogues and random picks from the rest. Values without a mark were called inactive.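 The calls were made as follows: active = inhibition above about 50% when tested at 10 µM (limit read from the data); inactive = the rest.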

Target: Luciferin 4-monooxygenase (Photinus pyralis) (UniProt P08659)
Sequence (P08659 whole entry, looked up): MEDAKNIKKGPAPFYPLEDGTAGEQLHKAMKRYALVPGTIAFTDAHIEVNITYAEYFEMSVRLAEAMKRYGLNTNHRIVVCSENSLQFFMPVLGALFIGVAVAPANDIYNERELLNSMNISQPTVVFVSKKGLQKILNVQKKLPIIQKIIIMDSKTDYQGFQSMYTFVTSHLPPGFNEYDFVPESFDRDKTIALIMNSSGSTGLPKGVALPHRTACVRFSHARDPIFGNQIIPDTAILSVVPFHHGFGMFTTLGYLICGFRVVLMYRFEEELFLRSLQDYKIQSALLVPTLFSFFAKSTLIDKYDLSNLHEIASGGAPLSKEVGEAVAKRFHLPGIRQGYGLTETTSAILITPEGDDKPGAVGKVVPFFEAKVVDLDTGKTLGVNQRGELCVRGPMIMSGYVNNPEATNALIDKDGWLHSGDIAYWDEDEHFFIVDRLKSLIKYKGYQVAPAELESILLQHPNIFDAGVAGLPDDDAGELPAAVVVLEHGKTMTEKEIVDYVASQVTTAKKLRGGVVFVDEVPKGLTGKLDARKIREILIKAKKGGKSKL
Experiment: firefly luciferase enzyme inhibitors, primary screen, artefact control for luciferase-based inhibitor screens, biochemical, luminescence, ATPLite (AID 1006)
Details: 10 min, at 10 µM, active compounds read high

**Q.** `Cc1nc2ccc(N3CCN(C)CC3)cc2nc1C` was tested. Which inhibition did it give?
**A.** 15.6%

**Q.** How did the inhibition turn out when `Cc1nn(Cc2ccccc2Cl)c(Cl)c1C(=O)OC(C(=O)NC(N)=O)C(C)C` (stereo not given) was run?
**A.** -7%

**Q.** With `COc1cccc(-c2nc3ccc(N4CCN(C)CC4)cc3[nH]2)c1` as the compound, how does the inhibition read?
**A.** 95.8% (active)

**Q.** With `CN1CCN(c2cc(N3CCNCC3)ccc2[N+](=O)[O-])CC1` as the compound, how does the inhibition read?
**A.** 5.2%

**Q.** `Cc1ccnc(-n2c(C)cc(/C=C3\C(=O)NC(=S)N(C)C3=O)c2C)c1` was tested. Which inhibition did it give?
**A.** 5.2%
